Test results: the OligoGym collection
Note: reference of the scale not given here.

The sequences below were run against SSR4 (assay: pooled miR-30 sensor sort-seq; sequence = guide strand). Details: shRNA.
For TATTCCTCTGAGCCTTCCTGAG, the sensor-assay potency score (higher = more potent) was -1.63.
AAGTAGTAGATCACAAGGCCGA showed a sensor-assay potency score (higher = more potent) of -0.597.
With TAGATCACAAGGCCGATCGCCG the sensor-assay potency score (higher = more potent) was -0.829.
With TCGAGTGACAGGGAATTGTTTT the sensor-assay potency score (higher = more potent) was -0.927.
AAGAATCTAACCTCATAGGTGC was tested, and the sensor-assay potency score (higher = more potent) was 0.237.
With TCGTCGAAGAATCTAACCTCAT the sensor-assay potency score (higher = more potent) was -1.5.
TGACTGTAAACAGAGGCGGGAT was tested, and the sensor-assay potency score (higher = more potent) was -0.672.
In the case of AATCTAACCTCATAGGTGCCTG, the sensor-assay potency score (higher = more potent) is reported as -0.709.
With TAGTAGGAAGGGGTGATCTGGG the sensor-assay potency score (higher = more potent) was -0.671.
Sequence TAACCTCATAGGTGCCTGCGTG has a sensor-assay potency score (higher = more potent) of -0.73.

What follows are sequences tested against SSTR1 in the same assay as above. Details: shRNA.
TTTTGAGATACACTGGAGCAGG gave a sensor-assay potency score (higher = more potent) of -0.72.
With TTTAGGATGTAGATGTTGGTGG the sensor-assay potency score (higher = more potent) was -0.196.
Sequence TAAATTTGTATCCTCTTAGAAG has a sensor-assay potency score (higher = more potent) of -1.31.
Sequence TTGGAAGTCTTCCACACTGTAG has a sensor-assay potency score (higher = more potent) of -0.86.
TAGATGACCATAGAGTTCCCAC was tested, and the sensor-assay potency score (higher = more potent) was -0.705.
For TTCAATAGTGATTTTAACCATT, the sensor-assay potency score (higher = more potent) was -0.629.
TAAACAAGAAAATAACTTCTTA showed a sensor-assay potency score (higher = more potent) of -0.323.
Work on TATCATTTATGTATTATCCTAA yielded a sensor-assay potency score (higher = more potent) of -0.0617.
TTGGTCTTTGAAAACGCGCAGT gave a sensor-assay potency score (higher = more potent) of -0.784.
Sequence TGAGTTGTTAATGAGTTCGTGA has a sensor-assay potency score (higher = more potent) of -0.0506.
TTAGATCTTTCTCAAGTCCAAC gave a sensor-assay potency score (higher = more potent) of -1.71.
TAAGGTGATCTTGCGCTCCGAG showed a sensor-assay potency score (higher = more potent) of 0.115.

Each sequence was assayed against SSU72 in the same assay as above. Details: shRNA.
With TCATACACTCTCTCTTCGCAAG the sensor-assay potency score (higher = more potent) was -1.24.
Work on TAAACATTGGGCTTGTCGGGAG yielded a sensor-assay potency score (higher = more potent) of -0.587.
Sequence TTTGAAATCATAAACATTGGGC has a sensor-assay potency score (higher = more potent) of 0.0382.
Work on TCGTTCTCCATGTCTTCCGTGT yielded a sensor-assay potency score (higher = more potent) of -0.416.
In the case of ATAAACATTGGGCTTGTCGGGA, the sensor-assay potency score (higher = more potent) is reported as -0.564.
With TTCTGGAATCTTTCTGGCCGGG the sensor-assay potency score (higher = more potent) was -0.713.
Sequence ATGAACAACAGGAAGCTCCAGA has a sensor-assay potency score (higher = more potent) of -0.247.
Sequence TTTCCTAAGAAGATCATTGTAC has a sensor-assay potency score (higher = more potent) of 0.179.
AACTTTGTAATCAATATCCTGC was tested, and the sensor-assay potency score (higher = more potent) was 0.0512.
AAGAAGATCATTGTACATCTGG showed a sensor-assay potency score (higher = more potent) of 0.705.
For TTGTACATCTGGTCATATGTGG, the sensor-assay potency score (higher = more potent) was 0.225.
For TAGAGTTCTTTGTCTTTCCTAA, the sensor-assay potency score (higher = more potent) was -0.0441.

Each sequence was assayed against SSX3 in the same assay as above. Details: shRNA.
ATATCATGTTAATCTTCTCAGA showed a sensor-assay potency score (higher = more potent) of -1.24.
TTTTGTATCTTCTCTGGTATTT was tested, and the sensor-assay potency score (higher = more potent) was -0.981.
For TTTGGGTCCAGATATCATGTTA, the sensor-assay potency score (higher = more potent) was -0.75.
TTTCTCCGAGACTTTCATCTTT showed a sensor-assay potency score (higher = more potent) of -0.136.
Work on TTGTATCTTCTCTGGTATTTGA yielded a sensor-assay potency score (higher = more potent) of -1.1.
TTTGTATCTTCTCTGGTATTTG was tested, and the sensor-assay potency score (higher = more potent) was -1.22.
